The values below come from PubChem BioAssay.

Several values for one entry are separate records, joined by “and”; a condition that tells them apart may be missing. Identical values can stand only once. Activity calls are given as the source filed them.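 Rule for the calls, unless noted: active = inhibition at or above 50% relative to wild type and mutant plate controls; inactive = inhibition below 50%.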

Test [1] can be described thus: inhibitors of TNFa-induced NFkB p65 translocation, primary screen, imaging, HUVEC, MLSMR starter and 10KST1 sets (AID 438;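 active = inhibition above 20% together with a positive visual image hit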;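 note: compound added about 3h40 before a 20 min TNFalpha stimulation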;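 for inhibition: signal is the nuclear over cytoplasmic p65 intensity ratio per well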). Conditions: HUVEC TNFa-induced p65 nuclear translocation; cell count: measured here: nuclei count (cytotoxicity indicator), at 2.08 µM; inhibition: at 2 µM, stronger effect = higher value, 0% TNFa-plus-vehicle, 100% no-TNFa wells.
Test [2] in a line: reduction of polyQ htt aggregates in cells – imaging, exon1htt(103Q)mCFP cells, high-content imaging, primary screen (AID 483;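 active = visual image review flags a hit and inhibition of aggregation exceeds 20%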;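 note: compound exposure lasted 3 days before fixation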;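 for nuclei count: percent of the per-plate median nuclei count of sample wells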). To be noted: exon1htt(103Q)mCFP cell line, aggregate imaging, at 2 µM; inhibition of aggregation: stronger effect = higher value; nuclei count: measured here: cell count, toxicity.
The nature of test [3]: endothelial E-selectin expression blockers – imaging, HUVEC, immunofluorescence, MLSMR starter and 10KST1 sets, primary screen (AID 487;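 active = visually confirmed hit in the image check and inhibition above 20%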;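 for inhibition: signal is fraction of cell area covered by stained E-selectin grains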;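 for nuclei count: 100% = median nuclei count of all wells on the same plate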). Conditions: HUVEC TNFalpha-induced E-selectin immunofluorescence imaging, at 2 µM; inhibition: stronger effect = higher value; nuclei count: measured here: cell number, toxicity.
Test [4] can be described thus: Primary imaging screen for DUSP6 inhibitors that restore phospho-Erk in transfected HeLa cells, chemical complementation (AID 609;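 active = compounds giving at least 50% inhibition in the cell-based MKP-3 phosphatase rescue imaging test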;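 for inhibition: phospho-Erk level distribution per well compared with pooled transfected vehicle control wells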). Conditions: HeLa MKP-3 transfected, phospho-Erk imaging KS statistic, at 10 µM, cells stimulated with TPA for 15 min.
Test [5] has as its target Dual specificity protein phosphatase 6 (Homo sapiens) (UniProt Q16828). Described as above. To be noted: HeLa MKP-3 transfected, phospho-Erk imaging KS statistic; at 10 µM; stronger effect = higher value; cells stimulated with TPA for 15 min.
In test [6] the target is Voltage-gated potassium channel subunit beta-2 (Rattus norvegicus) (UniProt P62483). The experiment in a line: inhibitors of rat Kvbeta2 reductase activity – biochemical, NADPH fluorescence, primary screen (AID 622;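 active = fluorescence slope higher than the sample average by over 3 SD, cut at about -0.22 in these data, passing the limit was not always enough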;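 note: slope of raw intensity against log time taken from 70 to 1610 s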). To be noted: recombinant KvBeta, 4-cyanobenzaldehyde reduction, at 10 µM, stronger effect = higher value.
For test [7] the target is unchanged. The experiment in a line: enhancers of rat Kvbeta2 NADPH turnover – biochemical, NADPH fluorescence, primary screen (AID 623;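 active = NADPH fluorescence slope more negative than the mean of all samples by about 3 SD, 99.7% confidence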;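 note: fluorescence intensity change per second fitted from 20 to 320 s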). To be noted: Recombinant KvBeta, NADPH fluorescence decrease slope, 10 min; at 10 µM; stronger effect = lower value.
Test [8] has as its target Alpha-2C adrenergic receptor (Homo sapiens) (UniProt P18825). The experiment in a line: compounds altering alpha2C-coupled GIRK flux – cell-based, HEK293 alpha2C/GIRK1/2, thallium flux, primary screen (AID 624;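 active = fluorescence slope after compound addition differing from the mean of all screened samples at 99.7% confidence, in either direction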;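 note: slope of fluorescence ratio to pre-addition baseline per second over 15 to 24 s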). Conditions: thallium flux BTC fluorescence, at 10 µM, actives lie on both sides.
A short description of test [9]: inhibitors of larval lipid processing in zebrafish, primary screen, whole organism, PED6 fluorescence, gall bladder and intestine (AID 686;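 active = a full or partial loss of lipid-probe fluorescence in the fish gall bladder, intestine or both, judged by eye; inactive = no fluorescence loss, or compound toxic to the fish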;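 note: larvae 5 to 7 days old with five fish per well; signal comes from phospholipase A2 cleavage of quenched PED6 carried via bile; overnight exposure to compound and PED6 before scoring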). To be noted: Zebrafish larvae PED6 lipid processing, fluorescence scoring; screened at 20 µM (by protocol).
Test [10] in a line: loss of swimming-algae plug formation – whole organism, Chlamydomonas reinhardtii, WT vs cilia-less mutant, absorbance, 96-well, primary screen (AID 463189).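 Note: 0% = wild type cc124 cells in DMSO and 100% = ciliumless bld1 mutant cells.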 To be noted: Chlamydomonas reinhardtii gravitaxis, OD600 absorbance, 2 days; at 10 µM; stronger effect = higher value.
A short description of test [11]: blockers of RIG-like receptor reporter activation – cell-based, Sendai virus stimulus, luciferase, 10K MLSCN set, TLR/RLR signaling modifier project, primary screen (AID 602276;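 active = inhibition at or above 50% at 10 µM; inactive = inhibition below 50%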;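 note: firefly luciferase from ISG56 promoter only with Renilla not read in this screen; 0% = Sendai virus plus DMSO and 100% = medium plus DMSO without virus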). Conditions: HEK293 RL24 IRF3 luciferase reporter, at 10 µM, stronger effect = higher value. (A reporter such as luciferase makes a cellular process visible.)
A short description of test [12]: TLR3 IRF3 reporter activation blockers – cell-based, poly I:C stimulus, luciferase, 10K MLSCN set, primary screen (AID 602277;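 active = inhibition of the reporter signal at or above 50%; inactive = inhibition below 50%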). Conditions: HEK293-TLR3 RL24 IRF3 luciferase reporter, at 10 µM, stronger effect = higher value.
[13] abbreviates: measured here: cell density z-score.
[14] abbreviates: measured here: nuclear c-Myc green intensity z-score.
Setting [15] is: measured here: nuclear pErk red intensity z-score, stronger effect = higher value.

Sequence of Voltage-gated potassium channel subunit beta-2 (Rattus norvegicus) (P62483 whole entry, looked up): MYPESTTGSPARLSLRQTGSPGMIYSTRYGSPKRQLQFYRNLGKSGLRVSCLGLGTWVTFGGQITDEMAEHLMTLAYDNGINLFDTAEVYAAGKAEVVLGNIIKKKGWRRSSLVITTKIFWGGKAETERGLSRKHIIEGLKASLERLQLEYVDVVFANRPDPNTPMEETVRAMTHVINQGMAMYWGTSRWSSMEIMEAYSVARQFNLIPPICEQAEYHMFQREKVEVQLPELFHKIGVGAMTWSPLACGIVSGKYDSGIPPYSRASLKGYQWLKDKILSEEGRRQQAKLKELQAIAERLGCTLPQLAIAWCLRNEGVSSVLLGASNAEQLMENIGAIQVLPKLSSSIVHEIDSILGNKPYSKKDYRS
Sequence of Alpha-2C adrenergic receptor (Homo sapiens) (P18825 whole entry, looked up): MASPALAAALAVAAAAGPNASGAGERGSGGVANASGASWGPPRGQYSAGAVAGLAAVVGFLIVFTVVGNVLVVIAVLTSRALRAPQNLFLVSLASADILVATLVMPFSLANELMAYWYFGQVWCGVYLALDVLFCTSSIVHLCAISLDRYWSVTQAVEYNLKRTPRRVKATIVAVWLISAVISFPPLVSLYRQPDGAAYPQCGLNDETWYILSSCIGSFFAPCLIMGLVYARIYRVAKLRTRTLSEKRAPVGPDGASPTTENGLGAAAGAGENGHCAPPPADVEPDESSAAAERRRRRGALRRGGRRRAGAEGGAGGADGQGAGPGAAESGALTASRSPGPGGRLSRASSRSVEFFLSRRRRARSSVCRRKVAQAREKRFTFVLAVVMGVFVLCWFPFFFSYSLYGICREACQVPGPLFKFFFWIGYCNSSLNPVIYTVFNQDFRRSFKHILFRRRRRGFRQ
Sequence of Dual specificity protein phosphatase 6 (Homo sapiens) (Q16828 whole entry, looked up): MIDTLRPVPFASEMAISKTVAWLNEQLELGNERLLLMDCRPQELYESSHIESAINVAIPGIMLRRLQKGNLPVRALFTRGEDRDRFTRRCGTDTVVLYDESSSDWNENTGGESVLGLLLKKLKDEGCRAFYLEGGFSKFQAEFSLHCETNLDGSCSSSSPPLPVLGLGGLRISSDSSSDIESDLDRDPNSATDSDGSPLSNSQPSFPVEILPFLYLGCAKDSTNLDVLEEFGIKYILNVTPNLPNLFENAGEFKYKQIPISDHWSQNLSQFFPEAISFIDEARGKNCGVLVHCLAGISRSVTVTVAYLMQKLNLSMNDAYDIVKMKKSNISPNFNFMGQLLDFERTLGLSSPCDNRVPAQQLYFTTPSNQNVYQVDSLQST

For `Cc1cc(C)nc(NC2=NCC(=O)N2c2ccc(Cl)cc2)n1`, the cell count in test [1] was found to be 641. Also, the inhibition (in general, the relative decrease from the control value, in per cent) is -3.3% (inactive) in test [1]; -78.7% (inactive) in test [3]; 13.9% (inactive) in test [5]; -3.81% (inactive) in [10]; 15.2% (inactive) in test [11]; 17.2% (inactive) in test [12]. Also, in test [2], the inhibition of aggregation is -9.6% (inactive). The nuclei count was found to be 111% in test [2] and 107% in test [3]. For the same compound, the z-score in test [4] (setting [13]) was 0.855; in test [4] (setting [14]), 0.968; in test [4] (setting [15]), -1.07. Also, the fluorescence slope in test [6] was -0.492 (inactive). In test [7], the NADPH fluorescence slope was -1.6e-05 (inactive). Moreover, in test [8], the slope was 0.00625 (inactive). In addition, the call in test [9] was inactive.

As to `CCCCOc1ccc(C(=O)Nn2cnnc2)cc1`, the cell count in test [1] came out at 491. Further, the inhibition in [1] was -0.8% (inactive); in test [3], -83.6% (inactive); in test [5], -8.27% (inactive); in [10], 0.154% (inactive); in test [11], 9.75% (inactive); in [12] it was 15.4% (inactive). Moreover, in test [2], the inhibition of aggregation is 14.2% (inactive). Besides, the nuclei count was determined as 96.9% in test [2] and 100% in [3]. For the same compound, the z-score is -0.477 in [4] (setting [13]), -1.53 in test [4] (setting [14]) and -0.77 in [4] (setting [15]). The fluorescence slope in test [6] is -0.32 (inactive). The NADPH fluorescence slope in test [7] is -2.1e-05 (inactive). Further, the slope in test [8] was 0.00306 (inactive). Besides, the call in [9] was inactive.

With `CCCCC1C(=O)N(c2ccccc2)N(c2ccccc2)C1=O`, in test [1], the cell count came to 638. Besides, the inhibition in test [1] was 4.6% (inactive); in [3], -26.6% (inactive); in test [5], 8% (inactive); in test [10], 5.13% (inactive) and -8.61% (inactive); in [11], 19.9% (inactive); in [12], 41.2% (inactive). For the same compound, the inhibition of aggregation in test [2] is -5.9% (inactive). The figures for the nuclei count in test [2] and in test [3] were 96.9% and 109%, respectively. The results for the z-score in test [4] (setting [13]), in test [4] (setting [14]) and in test [4] (setting [15]) were 1.68, -0.325 and -0.291, respectively. Besides, in test [6], the fluorescence slope is -0.483 (inactive). Also, the NADPH fluorescence slope in [7] is -4.2e-05 (inactive). Besides, the slope in test [8] was 0.00446 (inactive). The result in [9] was inactive.

Consider `CC1C/C=C/C=C/C=C/C=C/C(O[C@@H]2O[C@H](C)[C@@H](O)[C@H](N)[C@@H]2O)CC2OC(O)(CC(O)CC3OC3/C=C/C(=O)O1)CC(O)C2C(=O)O` (stereo not given in full), for which the cell count in [1] was 624. Besides, the inhibition in test [1] was -3.2% (inactive); in test [3] it was -59.4% (inactive); in test [5], 11.3% (inactive); in test [10], 1.43% (inactive); in test [11] it was 7.33% (inactive); in test [12], 28.4% (inactive). Besides, the inhibition of aggregation in test [2] is 0.7% (inactive). The nuclei count stood at 111% in test [2] and 135% in test [3]. Further, the values for the z-score in test [4] (setting [13]), in [4] (setting [14]) and in test [4] (setting [15]) were -0.528, -0.94 and -0.621, respectively. Further, the fluorescence slope in test [6] is -0.469 (inactive). In test [7], the NADPH fluorescence slope was -4.6e-05 (inactive). In addition, in [8], the slope is 0.00542 (inactive). For the same compound, the compound was classed as inactive in [9].

Take `COc1ccc(C2/C(=C(/O)c3ccccc3)C(=O)C(=O)N2c2ncccn2)cc1OC` (stereo not given): the cell count in test [1] turned out to be 460. Further, the inhibition was -0.7% (inactive) in [1]; -7.4% (inactive) in test [3]; 11.4% (inactive) in test [5]; -1.92% (inactive) in test [10]; 7.62% (inactive) in test [11]; 3.83% (inactive) in [12]. For the same compound, the inhibition of aggregation in [2] was 2.3% (inactive). For the same compound, the figures for the nuclei count in test [2] and in test [3] were 108% and 151%, respectively. The z-score in [4] (setting [13]) was -0.394; in test [4] (setting [14]) it was 1.14; in [4] (setting [15]), -0.858. Besides, the fluorescence slope in test [6] was -0.338 (inactive). The NADPH fluorescence slope in [7] is -3.2e-05 (inactive). For the same compound, in test [8], the slope is 0.00532 (inactive). For the same compound, the compound was called inactive in test [9].

For the compound `O=C(O)Cc1ccc(-c2ccccc2)cc1`, in test [1], the cell count came to 636. Also, the inhibition was -3% (inactive) in test [1]; -30.6% (inactive) in test [3]; 19% (inactive) in [5]; -15% (inactive) in [10]; 8.68% (inactive) in test [11]; 34.8% (inactive) in test [12]. In addition, in [2], the inhibition of aggregation was -7.3% (inactive). Further, the nuclei count in test [2] worked out at 105%; in [3], 123%. For the same compound, the results for the z-score in test [4] (setting [13]), in test [4] (setting [14]) and in test [4] (setting [15]) were 1.25, 0.515 and -0.372, respectively. In addition, the fluorescence slope in [6] was -0.444 (inactive). In addition, in test [7], the NADPH fluorescence slope was -4.7e-05 (inactive). In addition, the slope in [8] was 0.00497 (inactive). Moreover, the call in [9] was inactive.

For the compound `O=C1CC(c2ccccc2)NC(=O)N1` (stereo not given), the cell count in test [1] was determined as 692. Besides, the inhibition in [1] is -11.2% (inactive); in test [3] it was 23% (inactive); in test [5] it was 9.39% (inactive); in [10], -8.12% (inactive); in test [11] it was 11% (inactive); in test [12], 23.5% (inactive). Moreover, in test [2], the inhibition of aggregation is 15.5% (inactive). The nuclei count in test [2] was 100%; in test [3] it was 127%. The z-score was -1.04 in [4] (setting [13]), -0.999 in test [4] (setting [14]) and 0.572 in test [4] (setting [15]). Also, in test [6], the fluorescence slope is -0.454 (inactive). The NADPH fluorescence slope in test [7] is -0.000279 (inactive). Further, the slope in [8] is 0.0044 (inactive). In addition, in test [9], the outcome was inactive.

As to `Cn1cc(NC(=O)c2cc(NC(=O)c3cc(NC=O)cn3C)cn2C)cc1C(=O)NCCC(=N)N`, the cell count in test [1] was 571. The inhibition in test [1] was -3.6% (inactive); in test [3], -15.4% (inactive); in test [5], -0.493% (inactive); in test [10] it was -16.5% (inactive); in test [11], 19.8% (inactive); in [12] it was 37.3% (inactive). The inhibition of aggregation in [2] is -13.8% (inactive). Also, the values for the nuclei count in test [2] and in [3] were 96.4% and 95.1%, respectively. In addition, the z-score is -1.3 in [4] (setting [13]), 0.0863 in test [4] (setting [14]) and -0.177 in [4] (setting [15]). Also, the fluorescence slope in [6] was -0.499 (inactive). For the same compound, the NADPH fluorescence slope in [7] is -3.2e-05 (inactive). Besides, in test [8], the slope was 0.00517 (inactive). The compound was classed as inactive in [9].

As for `COc1ccc(Cn2c(CCCO)nc3ccccc32)cc1OC`, in test [1], the cell count stood at 577. The inhibition was -7.7% (inactive) in test [1]; -84% (inactive) in test [3]; -5.89% (inactive) in test [5]; 2.72% (inactive) in [10]; 13.3% (inactive) in test [11]; 22.4% (inactive) in test [12]. Besides, the inhibition of aggregation in test [2] was -17% (inactive). The values for the nuclei count in test [2] and in [3] were 105% and 122%, respectively. Besides, the z-score in test [4] (setting [13]) was -0.981; in [4] (setting [14]), 1.12; in [4] (setting [15]) it was 1.14. In addition, the fluorescence slope in [6] is -0.412 (inactive). Further, the NADPH fluorescence slope in test [7] is -4.3e-05 (inactive). Besides, the slope in [8] was 0.0064 (inactive). In addition, the compound was classed as inactive in [9].

Turning to `CC(C)C1Cc2c(C#N)c(N)sc(=S)c2CO1` (stereo not given), the cell count in [1] came out at 487. Also, the inhibition in test [1] was 4.7% (inactive); in test [3], -98.3% (inactive); in [5] it was 14% (inactive); in [10], 27.2% (inactive); in [11], -3.04% (inactive); in [12] it was 12.1% (inactive). In addition, in test [2], the inhibition of aggregation was 2.2% (inactive). Moreover, the nuclei count in [2] is 102%; in test [3] it was 146%. Moreover, the z-score in test [4] (setting [13]) was 1.33; in [4] (setting [14]), -0.895; in [4] (setting [15]), 0.775. Also, in [6], the fluorescence slope was -0.291 (inactive). In addition, the NADPH fluorescence slope in test [7] was 1.2e-05 (inactive). The slope in test [8] was 0.0021 (inactive). Moreover, the result in [9] was inactive.
